Experimental data published in PubChem BioAssay (Tox21).
Inconclusive results are not listed. The source made the active and inactive calls. Unless noted, the call rests on the fitted dose curve; in most records, active means well fitted curve in the direction sought with a large enough effect in the repeat runs; inconclusive means weak or mixed curves; inactive means no such curve, though single readings can be large; an effect the other way counts as inactive or inconclusive.

Assays:
[1] = biological target: Aryl hydrocarbon receptor (Homo sapiens) (UniProt P35869); assay: qHTS assay to identify small molecule that activate the aryl hydrocarbon receptor (AhR) signaling pathway (AID 743085);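 further: HG2L7.5c1 human HepG2 liver cells with stably integrated DRE-driven firefly reporter; series mostly up to about 70 µM; nearly all actives have a fitted effect of over 15% in size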
Sequence of Aryl hydrocarbon receptor (Homo sapiens) (P35869 whole entry, looked up): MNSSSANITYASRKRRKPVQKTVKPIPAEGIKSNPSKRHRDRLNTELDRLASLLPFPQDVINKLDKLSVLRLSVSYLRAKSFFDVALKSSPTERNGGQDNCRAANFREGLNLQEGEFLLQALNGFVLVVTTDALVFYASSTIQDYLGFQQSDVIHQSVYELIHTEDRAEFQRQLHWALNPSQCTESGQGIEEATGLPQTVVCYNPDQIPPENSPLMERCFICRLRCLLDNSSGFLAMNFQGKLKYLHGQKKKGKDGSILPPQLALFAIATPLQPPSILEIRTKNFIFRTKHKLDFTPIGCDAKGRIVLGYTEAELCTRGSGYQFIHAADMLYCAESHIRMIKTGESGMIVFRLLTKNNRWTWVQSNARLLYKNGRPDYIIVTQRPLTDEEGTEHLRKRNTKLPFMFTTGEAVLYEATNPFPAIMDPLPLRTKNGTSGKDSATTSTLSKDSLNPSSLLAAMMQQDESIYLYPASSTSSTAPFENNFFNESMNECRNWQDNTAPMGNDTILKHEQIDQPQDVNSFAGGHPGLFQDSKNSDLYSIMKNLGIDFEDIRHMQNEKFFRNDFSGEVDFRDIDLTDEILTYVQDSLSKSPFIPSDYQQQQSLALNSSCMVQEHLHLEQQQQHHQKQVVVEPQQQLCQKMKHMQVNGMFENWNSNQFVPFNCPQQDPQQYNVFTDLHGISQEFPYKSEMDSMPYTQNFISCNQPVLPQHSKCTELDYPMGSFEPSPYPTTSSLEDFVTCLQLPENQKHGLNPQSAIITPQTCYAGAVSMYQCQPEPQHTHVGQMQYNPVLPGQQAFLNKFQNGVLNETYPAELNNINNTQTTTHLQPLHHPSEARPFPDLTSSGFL
Procedure, shortened: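 24 h compound exposure, 37C, HepG2-derived HG2L7.5c1 cells with DRE-responsive luciferase. Readouts: fluorescence viability, then luminescence at room temperature after 30 min.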

[2] = qHTS assay to identify small molecule that activate the aryl hydrocarbon receptor (AhR) signaling pathway - cell viability counter screen (AID 743086);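 further: HepG2 liver cells carrying the AhR DRE luciferase reporter; series mostly up to about 70 µM; nearly all actives have a fitted effect of over 45% in size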
Procedure, shortened: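 HepG2-AhR-luc (HG2L7.5c1) cells, 4000/well, treated 24 h at 37 C with compound; viability measured as CellTiter-Fluor fluorescence after 30 min in the same wells as the luciferase read.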

[3] = biological target: Peroxisome proliferator-activated receptor gamma (Homo sapiens) (UniProt P37231); assay: qHTS assay to identify small molecule agonists of the peroxisome proliferator-activated receptor gamma (PPARg) signaling pathway (AID 743094; active means well fitted activation curve with a large enough effect in the signal ratio in the repeat runs, not every such curve was filed as active; the % refers to the signal ratio)
Sequence of Peroxisome proliferator-activated receptor gamma (Homo sapiens) (P37231 whole entry, looked up): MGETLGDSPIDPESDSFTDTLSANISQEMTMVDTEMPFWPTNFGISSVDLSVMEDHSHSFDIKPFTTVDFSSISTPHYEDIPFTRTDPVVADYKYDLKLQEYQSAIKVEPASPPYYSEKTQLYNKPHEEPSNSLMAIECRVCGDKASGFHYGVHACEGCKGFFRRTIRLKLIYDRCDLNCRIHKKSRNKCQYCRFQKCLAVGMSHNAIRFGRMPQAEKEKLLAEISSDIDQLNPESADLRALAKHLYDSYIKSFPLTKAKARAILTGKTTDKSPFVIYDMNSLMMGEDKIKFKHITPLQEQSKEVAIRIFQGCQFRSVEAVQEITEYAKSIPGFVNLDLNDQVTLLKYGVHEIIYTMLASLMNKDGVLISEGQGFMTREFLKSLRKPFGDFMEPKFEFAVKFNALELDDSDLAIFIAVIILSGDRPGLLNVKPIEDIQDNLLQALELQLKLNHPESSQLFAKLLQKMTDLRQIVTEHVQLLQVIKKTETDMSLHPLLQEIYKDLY
Procedure, shortened: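 HEK293H PPARg-bla cells, 5 h settle at 37C/5% CO2; compound (DMSO) 17 h, 37C; B/G FRET substrate 1 h RT; fluorescence intensity read-out. qHTS format.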

[4] = biological target: Peroxisome proliferator-activated receptor gamma (Homo sapiens) (UniProt P37231); assay: qHTS assay to identify small molecule antagonists of the peroxisome proliferator-activated receptor gamma (PPARg) signaling pathway (AID 743191; calls by dose curve; further: series mostly up to about 63 µM; nearly all actives have a fitted effect of over 30% in size)
Procedure, shortened: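 GeneBLAzer PPARg UAS-bla HEK293H cells, 5 h post-plating, exposed to compounds 17 h at 37C. LiveBLAzer B/G FRET substrate added for 1 h at room temperature; beta-lactamase reporter read by fluorescence intensity.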

[5] = qHTS assay to identify small molecule antagonists of the peroxisome proliferator-activated receptor gamma (PPARg) signaling pathway - cell viability counter screen (AID 743194); further: nearly all actives have a fitted effect of over 55% in size
Procedure, shortened: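 Cytotoxicity counter screen in PPARg-bla HEK293H cells, same wells as reporter assay. Compounds plus 50 nM rosiglitazone (final) for 17 h at 37 C, then viability read by CellTiter-Glo luminescence.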

[6] = qHTS assay for small molecule agonists of the antioxidant response element (ARE) signaling pathway (AID 743202; active means well fitted activation curve with a large enough effect in the signal ratio in the repeat runs, not every such curve was filed as active; the % refers to the signal ratio)
Procedure, shortened: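 HepG2 ARE-bla reporter line, 2,000 cells/well; 5 h preincubation 37 C/5% CO2; compound (DMSO) 16 h 37 C; B/G FRET substrate 2 h RT; fluorescence intensity.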

[7] = qHTS assay for small molecule agonists of the antioxidant response element (ARE) signaling pathway - cell viability counter screen (AID 743203; calls by dose curve; further: nearly all actives have a fitted effect of over 55% in size)
Procedure, shortened: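 Luminescence read-out (CellTiter-Glo, 30 min at room temperature) measured cell viability in the same wells as the ARE beta-lactamase reporter. HepG2 ARE-bla cells were treated with compounds for 16 hrs at 37C/5% CO2.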

[8] = qHTS assay for small molecule activators of the heat shock response signaling pathway - cell viability counter screen (AID 743209); further: nearly all actives have a fitted effect of over 50% in size
Procedure, shortened: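 HSE-bla HeLa; 1500 cells/well; overnight 37 C, 5% CO2; compound 5 h 37 C; LiveBLAzer B/G substrate 2.5 h RT; CellTiter-Glo 30 min RT; luminescence.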

[9] = qHTS assay for small molecule activators of the heat shock response signaling pathway (AID 743210; active means well fitted activation curve with a large enough effect in the signal ratio in the repeat runs, with a control signal flat, not every such curve was filed as active; the % refers to the signal ratio;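 further: HeLa cells with beta-lactamase reporter driven by heat shock elements; series mostly up to about 63 µM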)
Procedure, shortened: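 Beta-lactamase reporter read-out: FRET substrate fluorescence after 2.5 h at RT, following 5 h compound treatment at 37 C of HeLa cells carrying HSE-driven bla reporter; quantitative HTS format.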

[10] = qHTS assay to identify small molecule agonists of the peroxisome proliferator-activated receptor delta (PPARd) signaling pathway - cell viability counter screen (AID 743211); further: nearly all actives have a fitted effect of over 55% in size
Procedure, shortened: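 Luminescent ATP viability assay (CellTiter-Glo, 30 min RT) in UAS-bla HEK293H cells carrying the PPAR delta reporter construct, 3000 cells/well, after a 17 h compound treatment at 37 C.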

[11] = biological target: Peroxisome proliferator-activated receptor delta (Homo sapiens) (UniProt Q03181); assay: qHTS assay to identify small molecule agonists of the peroxisome proliferator-activated receptor delta (PPARd) signaling pathway (AID 743212; calls by dose curve)
Sequence of Peroxisome proliferator-activated receptor delta (Homo sapiens) (Q03181 whole entry, looked up): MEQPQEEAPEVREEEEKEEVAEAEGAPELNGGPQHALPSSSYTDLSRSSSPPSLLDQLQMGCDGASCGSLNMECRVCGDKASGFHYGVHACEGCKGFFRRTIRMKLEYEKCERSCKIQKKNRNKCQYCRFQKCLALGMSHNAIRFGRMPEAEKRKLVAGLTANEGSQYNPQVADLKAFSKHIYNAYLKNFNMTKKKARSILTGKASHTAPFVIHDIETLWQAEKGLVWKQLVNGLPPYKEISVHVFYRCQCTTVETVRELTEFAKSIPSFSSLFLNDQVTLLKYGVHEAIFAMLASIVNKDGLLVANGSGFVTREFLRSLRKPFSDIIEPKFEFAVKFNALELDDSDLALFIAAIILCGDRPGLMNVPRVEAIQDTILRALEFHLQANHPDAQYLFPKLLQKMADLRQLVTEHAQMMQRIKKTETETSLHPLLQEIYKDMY
Procedure, shortened: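 Read-out: beta-lactamase FRET fluorescence after 2 h room-temperature incubation with LiveBLAzer B/G substrate. Cells were HEK293H carrying a UAS-bla reporter for PPARd, treated at 37 C with DMSO-dissolved compounds.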

[12] = qHTS assay to identify small molecule antagonists of the peroxisome proliferator-activated receptor delta (PPARd) signaling pathway - cell viability counter screen (AID 743213); further: nearly all actives have a fitted effect of over 50% in size
Procedure, shortened: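 PPARd-bla HEK293H cells (3000/well) got compound plus 300 nM L165041 agonist for 17 h at 37 C. Viability in the same wells came from CellTiter-Glo luminescence after 30 min at room temperature.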

[13] = biological target: Peroxisome proliferator-activated receptor delta (Homo sapiens) (UniProt Q03181); assay: qHTS assay to identify small molecule antagonists of the peroxisome proliferator-activated receptor delta (PPARd) signaling pathway (AID 743215; active means well fitted inhibition curve with a large enough effect in the signal ratio in the repeat runs, not every such curve was filed as active; the % refers to the signal ratio;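 further: cells stimulated with agonist L165041 at 300 nM final during compound exposure; series mostly up to about 62 µM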)
Procedure, shortened: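 HEK293H GeneBLAzer PPARd UAS-bla reporter cells; cpd + L165041 300 nM final, 17 h 37 C; LiveBLAzer B/G FRET substrate 2 h RT; fluorescence intensity read-out. Antagonist mode.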

[14] = qHTS assay to identify small molecule agonists of the farnesoid-X-receptor (FXR) signaling pathway - cell viability counter screen (AID 743218); further: nearly all actives have a fitted effect of over 45% in size
Procedure, shortened: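 Luminescence from CellTiter-Glo, read after 30 min at RT, reports viability of GeneBLAzer FXR-UAS-bla HEK 293T cells treated 16 h with compounds in the wells used for the beta-lactamase reporter.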

[15] = biological target: Bile acid receptor (Homo sapiens) (UniProt Q96RI1); assay: qHTS assay to identify small molecule agonists of the farnesoid-X-receptor (FXR) signaling pathway (AID 743220; active means well fitted activation curve with a large enough effect in the signal ratio in the repeat runs, not every such curve was filed as active; the % refers to the signal ratio)
Sequence of Bile acid receptor (Homo sapiens) (Q96RI1 whole entry, looked up): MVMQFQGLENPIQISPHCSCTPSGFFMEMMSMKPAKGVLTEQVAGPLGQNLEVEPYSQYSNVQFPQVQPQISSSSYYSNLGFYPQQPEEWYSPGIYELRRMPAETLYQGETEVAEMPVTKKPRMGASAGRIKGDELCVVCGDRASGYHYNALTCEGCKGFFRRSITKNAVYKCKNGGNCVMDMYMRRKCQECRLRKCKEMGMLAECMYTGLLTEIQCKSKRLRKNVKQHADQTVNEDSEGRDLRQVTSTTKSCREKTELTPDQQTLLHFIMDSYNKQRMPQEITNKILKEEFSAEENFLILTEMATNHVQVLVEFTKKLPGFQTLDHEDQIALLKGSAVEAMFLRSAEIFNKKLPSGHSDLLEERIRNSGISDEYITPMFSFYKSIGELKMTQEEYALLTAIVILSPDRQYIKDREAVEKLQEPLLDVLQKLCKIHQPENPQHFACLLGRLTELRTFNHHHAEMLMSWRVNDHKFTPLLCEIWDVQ
Procedure, shortened: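 FXR-UAS-bla HEK 293T cells carrying a UAS-driven beta-lactamase reporter were plated for 5 h at 37C/5% CO2, then exposed to DMSO-dissolved Tox21 10K compounds for 16 h at 37C. A LiveBLAzer B/G FRET substrate was loaded for 2 h at room temperature before fluorescence reading.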

[16] = qHTS assay to identify small molecule antagonists of the farnesoid-X-receptor (FXR) signaling pathway - cell viability counter screen (AID 743221; active means well fitted cell-killing curve with a large enough effect in the repeat runs, not every such curve was filed as active; further: nearly all actives have a fitted effect of over 50% in size)
Procedure, shortened: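 In GeneBLAzer FXR-UAS-bla HEK 293T cells stimulated with 50 uM chenodeoxycholic acid (final), compounds acted for 16 h at 37 C. Viability was assessed afterwards by CellTiter-Glo luminescence.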

[17] = biological target: Vitamin D3 receptor (Homo sapiens) (UniProt P11473); assay: qHTS assay to identify small molecule agonists of the vitamin D receptor (VDR) signaling pathway (AID 743222; calls by dose curve)
Sequence of Vitamin D3 receptor (Homo sapiens) (P11473 whole entry, looked up): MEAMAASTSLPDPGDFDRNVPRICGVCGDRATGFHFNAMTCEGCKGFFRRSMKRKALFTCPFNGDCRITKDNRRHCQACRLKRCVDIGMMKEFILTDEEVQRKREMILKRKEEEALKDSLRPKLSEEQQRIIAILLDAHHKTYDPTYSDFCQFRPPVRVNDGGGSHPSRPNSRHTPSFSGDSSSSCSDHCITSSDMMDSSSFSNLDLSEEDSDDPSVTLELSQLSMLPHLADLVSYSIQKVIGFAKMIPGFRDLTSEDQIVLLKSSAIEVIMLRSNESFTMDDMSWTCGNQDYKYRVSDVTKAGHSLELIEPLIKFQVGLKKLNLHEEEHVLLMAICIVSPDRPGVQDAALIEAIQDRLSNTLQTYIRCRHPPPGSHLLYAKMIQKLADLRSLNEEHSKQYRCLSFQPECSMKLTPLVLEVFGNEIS
Procedure, shortened: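 Beta-lactamase reporter readout (LiveBLAzer B/G FRET, 2 h RT) in VDR-bla cells after 16 h compound treatment at 37C, 5% CO2; cells pre-incubated 4 h before pin transfer of DMSO solutions.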

[18] = qHTS assay to identify small molecule agonists of the vitamin D receptor (VDR) signaling pathway - cell viability counter screen (AID 743224); further: series mostly up to about 63 µM; nearly all actives have a fitted effect of over 50% in size
Procedure, shortened: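 Cytotoxicity counter screen: VDR-bla cells, 16 h compound exposure at 37C, 5% CO2; CellTiter-Glo luminescence, 30 min RT, same wells as bla read.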

[19] = biological target: Vitamin D3 receptor (Homo sapiens) (UniProt P11473); assay: qHTS assay to identify small molecule antagonists of the vitamin D receptor (VDR) signaling pathway (AID 743223; active means well fitted inhibition curve with a large enough effect in the signal ratio in the repeat runs, not every such curve was filed as active; the % refers to the signal ratio)
Procedure, shortened: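 Agonist 1alpha,25-dihydroxyvitamin D3 (3 nM in well) was added with each compound to VDR-bla cells preincubated 4 h. Cells stood 16 h at 37C, then FRET substrate 2 h at room temperature; fluorescence intensity recorded.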

[20] = biological target: Bile acid receptor (Homo sapiens) (UniProt Q96RI1); assay: qHTS assay to identify small molecule antagonists of the farnesoid-X-receptor (FXR) signaling pathway (AID 743217; active means well fitted inhibition curve with a large enough effect in the signal ratio in the repeat runs, not every such curve was filed as active; the % refers to the signal ratio)
Procedure, shortened: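 Read-out: beta-lactamase FRET fluorescence (LiveBLAzer B/G substrate, 2 h, room temperature) in GeneBLAzer FXR-UAS-bla HEK 293T cells. Compounds were co-dosed with 50 uM chenodeoxycholic acid (final) and incubated 16 h at 37 °C.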
On the % scale 0 is the no-effect control and ±100 the full control effect.

C=CC(=O)CC
inactive: Potency [1] | outcome [2] | outcome [3] | outcome [4] | outcome [5] | Potency [6] | outcome [7] | Potency [8] | outcome [9] | outcome [10] | outcome [11] | outcome [12] | outcome [13] | outcome [14] | outcome [15] | outcome [16] | outcome [17] | outcome [18]

CC(C)=CCC/C(C)=C\C#N
inactive: Potency [1] | outcome [2] | outcome [3] | outcome [4] | outcome [5] | Potency [6] | outcome [7] | Potency [8] | outcome [12] | outcome [14] | outcome [15] | outcome [16] | outcome [17] | outcome [19] | outcome [18]

CN(C)CCc1c[nH]c2ccc(C[C@H]3COC(=O)N3)cc12
inactive: Potency [1] | outcome [2] | outcome [3] | outcome [4] | outcome [5] | Potency [6] | outcome [7] | Potency [8] | outcome [9] | outcome [12] | outcome [20] | outcome [14] | outcome [15] | outcome [16] | outcome [18]

NC[C@H]1O[C@H](O[C@H]2[C@H](O)[C@@H](O[C@H]3O[C@H](CO)[C@@H](O)[C@H](N)[C@H]3O)[C@H](N)C[C@@H]2N)[C@H](N)[C@@H](O)[C@@H]1O
inactive: Potency [1] | outcome [2] | outcome [3] | outcome [4] | outcome [5] | Potency [6] | outcome [7] | Potency [8] | outcome [10] | outcome [12] | outcome [14] | outcome [16] | outcome [17] | outcome [18]

COCc1nnc(-c2ccc[n+]([O-])c2)n1-c1c(Cl)c(Cl)cc2[nH]c(=O)c(=O)[nH]c12
inactive: Potency [1] | outcome [2] | outcome [3] | outcome [4] | outcome [5] | Potency [6] | outcome [7] | Potency [8] | outcome [9] | outcome [12] | outcome [20] | outcome [14] | outcome [15] | outcome [16] | outcome [17] | outcome [19] | outcome [18]

CN(C)CCCN(C)C
inactive: activation [1] -0.58% [at 8.47 µM] | viability change, negative = cytotoxic [2] -2.64% [at 8.47 µM] | activation [3] -0.396% [at 7.08 µM] | ratio activity, negative = inhibition [4] 4.44% [at 5.95 µM] | activity change, negative = cytotoxicity [5] -7.23% [at 5.95 µM] | activation [6] -1.85% [at 8.36 µM] | viability change, negative = cytotoxic [7] 5.88% [at 8.36 µM] | activation [9] -0.827% [at 5.95 µM] | activity change, negative = cytotoxicity [10] -3.03% [at 5.95 µM] | activation [11] -1.31% [at 5.95 µM] | viability change, negative = cytotoxic [12] 1.43% [at 6.26 µM] | ratio activity, negative = inhibition [13] 5.28% [at 6.26 µM] | viability change, negative = cytotoxic [14] 2.3% [at 5.95 µM] | activity change, negative = cytotoxicity [16] 0.644% [at 5.95 µM] | activation [17] -2.68% [at 6.01 µM] | activity change, negative = cytotoxicity [18] 0.624% [at 5.95 µM]

CCCCCCCCC1CO1 (configuration not stated)
inactive: Potency [1] | outcome [2] | outcome [3] | outcome [4] | Potency [6] | outcome [7] | Potency [8] | outcome [9] | outcome [10] | outcome [11] | outcome [12] | outcome [13] | outcome [20] | outcome [14] | outcome [15] | outcome [16] | outcome [17] | outcome [18]

CCCc1ccc(O)c(OC)c1
inactive: Potency [1] | outcome [2] | outcome [3] | outcome [4] | outcome [5] | Potency [6] | Potency [8] | outcome [9] | outcome [10] | outcome [12] | outcome [14] | outcome [16] | outcome [17] | outcome [18]

N[C@H]1C(O)O[C@H](CO)[C@@H](O)[C@@H]1O (some centres not stated)
inactive: Potency [1] | outcome [2] | outcome [3] | outcome [4] | outcome [5] | outcome [7] | Potency [8] | outcome [9] | outcome [10] | outcome [11] | outcome [12] | outcome [13] | outcome [17] | outcome [19] | outcome [18]
